Data: PubChem BioAssay AID493170 (National Center for Advancing Translational Sciences (NCATS), 2011)
Inconclusive results are not listed. Activity calls are given as the source filed them. Calls follow the shape of the dose curve; as a rule, active = well fitted inhibition curve with a large enough effect; inconclusive = small, poorly fitted or top-dose-only effect, or effect the other way; inactive = flat fitted curve, though single readings scatter.

Each compound was assayed against Ubiquitin carboxyl-terminal hydrolase 2 (Homo sapiens) (UniProt O75604) (assay: Ub-rhodamine 110 based assay for inhibitors Ubiquitin-specific Protease USP2a). Conditions: USP2a Ub-rhodamine110 cleavage, fluorescence; series mostly up to 38.3 µM; activity change, negative = inhibition: at the top concentration.
Summary of the method: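 5 nM USP2a preincubated with compounds for 30 min at RT in 20 mM Tris-HCl pH 8.0, 2 mM CaCl2, 2 mM beta-mercaptoethanol, 0.05% CHAPS. Cleavage of 150 nM Ub-rhodamine 110 read kinetically (Ex 485/Em 531) for 7 min.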
% is scaled to controls: 0 for no effect and ±100 for the full control effect; potency is read from the fitted curve at half-maximal effect.
Also: nearly all actives have a fitted effect of over 50% in size.

Chain of Ubiquitin carboxyl-terminal hydrolase 2 (Homo sapiens) (O75604 whole entry, looked up): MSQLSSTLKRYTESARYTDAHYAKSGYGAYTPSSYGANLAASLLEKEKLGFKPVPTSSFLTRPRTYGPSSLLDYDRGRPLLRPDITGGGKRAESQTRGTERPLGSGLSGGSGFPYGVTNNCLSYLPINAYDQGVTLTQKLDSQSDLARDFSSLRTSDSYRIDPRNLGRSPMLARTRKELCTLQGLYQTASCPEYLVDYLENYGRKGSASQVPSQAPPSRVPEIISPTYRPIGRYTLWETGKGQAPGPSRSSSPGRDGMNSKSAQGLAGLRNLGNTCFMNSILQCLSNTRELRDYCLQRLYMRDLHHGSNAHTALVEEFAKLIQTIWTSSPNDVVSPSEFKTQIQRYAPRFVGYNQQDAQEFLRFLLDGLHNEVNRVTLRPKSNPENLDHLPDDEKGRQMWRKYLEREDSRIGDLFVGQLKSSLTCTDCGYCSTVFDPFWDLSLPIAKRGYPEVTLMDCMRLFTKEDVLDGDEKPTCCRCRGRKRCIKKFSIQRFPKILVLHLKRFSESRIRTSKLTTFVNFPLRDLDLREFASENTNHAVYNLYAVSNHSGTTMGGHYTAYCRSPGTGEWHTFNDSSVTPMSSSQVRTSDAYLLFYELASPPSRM

Potency, active:
COc1cc(C(=O)OC2CCCCC2=O)cc(OC)c1C (centres undefined) 11.2 µM, CCC(C)Cn1c(O)cc2nn(-c3nc4ccccc4s3)c(=O)c-2c1C (centres undefined) 10 µM, CCOc1ccc(NC(=O)c2ccc(NC(=O)COC(=O)c3ccc(NC(=O)CC#N)cc3)cc2)cc1 3.98 µM, O=C(Nc1ccc2nc(-c3ccco3)c(-c3ccco3)nc2c1)N1CCN(c2ccccn2)CC1 3.55 µM, COc1ccc(S(=O)(=O)NCCSCc2ccco2)cc1OC 10 µM, O=C(NN1C(=O)/C(=C/C=C/c2ccco2)SC1=S)c1ccncc1 10 µM, O=S(=O)(Nc1ccc(O)c(Sc2nc3ccccc3s2)c1)c1cccc2ccccc12 10 µM

Activity change, negative = inhibition, inactive:
CCSc1nc(N2CCCCC2)c2c(c1C#N)CCCC2 -8.51%, COc1ccc(-c2cc(C(F)(F)F)nc(S(C)(=O)=O)n2)cc1 -4.73%, FC(F)Sc1ccc(NC(=S)NC2CCCCC2)cc1 -3%, CCCCCCCCCCOC(=O)Cn1c(COc2ccc(OC)cc2)[n+](C)c2ccccc21 -10.1%, O=C(CN1CCOCC1)Nc1ccc(C2CCCCC2)cc1 14.6%, Cc1nc2ccccc2c2oc(C(=O)NCCN3CCN(C)CC3)cc12 -12.3%, OCCN(Cc1ccccc1)c1ncnc2sccc12 -13.2%, COc1ccc(C(=O)Nc2ccc(N3CCCC3)cc2)cc1OC -7.74%, Cc1ccc(C(=O)NCCNS(=O)(=O)c2ccccc2)cc1 -7.92%, Cn1c(=O)[nH]c(=O)c2c1nc(NCc1ccccc1)n2CCCc1ccccc1 -4.18%, CCOC(=O)N1CCN(S(=O)(=O)c2ccc(C)cc2)C1c1ccc(OC)cc1 (centres undefined) -18.1%, Cc1cc(C(C)(C)CC(C)(C)C)ccc1OCCOCC[N+](C)(C)Cc1ccccc1 -5.87%, CCn1cc(C(=O)N2CCOCC2)c(=O)c2cc(S(=O)(=O)N(C)C)ccc21 3.51%, C[C@H](CO)N1C[C@H](C)[C@@H](CN(C)S(=O)(=O)c2cccs2)Oc2c(NC(=O)Nc3ccc4c(c3)OCO4)cccc2C1=O -4.09%, COc1cccc(NC(=O)c2ccccc2-c2nc(-c3cccc(C)c3)no2)c1 -16.3%, Cn1c(C(=O)N2CCN(Cc3ccc4c(c3)OCO4)CC2)cc2sccc21 5.73%, CCOc1ccc(S(=O)(=O)N(CC(=O)O)c2ccccc2)cc1 3.71%, O=C(CSCc1cnn(-c2ccccc2)c1-n1cccc1)NCC1CCCO1 (centres undefined) 0.658%, CC(OC(=O)c1nsc(Cl)c1Cl)C(=O)NCc1ccco1 (centres undefined) 4.12%, COc1ccc(-c2csc(N3CCN(C(=O)c4ccco4)CC3)n2)cc1 -9.11%, CCC(CO)Nc1nc(CN2CCCCC2)nc2scc(-c3ccccc3)c12 (centres undefined) -3.55%, COc1ccc2cc(CN(C(=O)Nc3ccccc3)C3CCCC3)c(=O)[nH]c2c1 -11.7%, Cn1c2ccccc2c2nnc(SC3CCOC3=O)nc21 (centres undefined) 1.37%, COc1ccccc1NC(=O)N1CCN(c2ccccn2)CC1 -6.78%, Cc1ccc(Nc2nc(N)nc(CN3CCN(C(=O)c4ccco4)CC3)n2)cc1Cl -14.7%, CC12CN3CC(C)(CN(C1)C3c1ccc(Cl)cc1Cl)C2O (centres undefined) -1.96%, CC(C)n1nc(C(=O)Nc2ccccc2N2CCOCC2)c2ccccc2c1=O -15.2%, CCN(CC(=O)Nc1ccc(NC(C)=O)cc1)C(=O)c1ccc(N2CCC(C)CC2)c([N+](=O)[O-])c1 -22%, COc1ccc(OCC(=O)NCCNC(=O)c2cccnc2)cc1 10.5%, Cc1csc(NC(=O)CCn2c(=O)sc3ccccc32)n1 -7.06%, Cc1ccc(C(C)C)c(OCc2nn(CC(=O)c3ccc(OC(F)F)cc3)c3[n+]2CCCCC3)c1 -4.28%, CN(C)c1cccc(C(=O)NNC(=O)C23CC4CC(CC(C4)C2)C3)c1 0.556%
